# From the supplement of paper PMC9433436
# ± gives the standard deviation of the averaged measurements. Over roughly 4,100 sequences, “relative kcat/Km (krel) vs genomic leader AAAGAU” has its median near 1.7; the highest 2% begin near 6.5. Only a selection was taken, and the highest values are over-represented in it overall.
# Biological target: T1, E. coli RNase P holoenzyme (M1 P RNA + rnpA protein) (UniProt P0A7Y8)
# T1 sequence: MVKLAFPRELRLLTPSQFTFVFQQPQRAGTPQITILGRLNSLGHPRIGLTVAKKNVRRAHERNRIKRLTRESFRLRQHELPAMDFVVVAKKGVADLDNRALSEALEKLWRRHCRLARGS
# Assay: relative kcat/Km (krel) vs genomic leader AAAGAU (relative (reference leader = 1)); higher = faster RNase P cleavage
# Procedure: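 HTS-Kin: a pool of ptRNA-Met (21C construct) with all 4096 combinations of 5' leader nucleotides N(-6) to N(-1) was processed in vitro by E. coli RNase P (P RNA + rnpA/C5 protein) under multiple-turnover conditions at 37 C, pH 8, 17.5 mM MgCl2. Residual substrate was Illumina-sequenced at several fractions reacted, and relative kcat/Km (krel) was computed by internal competition kinetics, calibrated to the genomic leader (AAAGAU = 1). The listed hexamer is the varied N(-6)..N(-1) leader (DNA letters), and it sits between a fixed 5' stem-loop flank (GCAUGCACGAAAGUGCGUGCUAUGAA) and the mature tRNA-Met starting GGCUACGUAGCUCAGUUGG. Two technical replicates are averaged.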
# [1] = fraction of substrate reacted: ~9-10% (9.79% repeat 1, 9.1% repeat 2)
# [2] = fraction of substrate reacted: ~13-16% (15.68% repeat 1, 13.17% repeat 2)
# [3] = fraction of substrate reacted: ~26-29% (28.66% repeat 1, 26.4% repeat 2)
Sequence,relative kcat/Km [1],relative kcat/Km [2],relative kcat/Km [3]
TTCATT,4.9 ± 1.8,6.77 ± 1.4,9.68 ± 4.2
CAAATA,2.33 ± 2.3,1.68 ± 0.092,1.78 ± 0.47
AATTTG,–,–,0.989 ± 0.62
GTCAGG,0.667 ± 0.23,1.03 ± 0.2,2.57 ± 1.1
CAGAGT,–,–,0.537 ± 0.3
GGAAAC,1.99 ± 1.4,1.61 ± 1.1,2.23 ± 0.17
AGTCGA,2.68 ± 0.35,3.65 ± 1.2,5.59 ± 2
ATCCAA,3.15 ± 0.43,4.2 ± 1.2,6.3 ± 2.3
GGATAC,1.9 ± 1.2,1.76 ± 0.55,3.05 ± 0.7
AGTGTT,0.435 ± 0.024,–,1.34 ± 0.99
CCCTGC,2.87 ± 1.4,3.39 ± 0.2,5.06 ± 1.6
CTATAT,4.48 ± 1.6,5.55 ± 0.85,7.37 ± 2.9
GGCTTA,1.58 ± 0.71,1.39 ± 0.29,1.79 ± 0.95
TGCTCC,2.19 ± 0.87,2.31 ± 0.43,2.87 ± 0.78
ACCTGC,3.58 ± 3.5,3.61 ± 2.3,5.37 ± 2.5
AACTAT,3.41 ± 0.78,4.44 ± 0.83,6.43 ± 3.1
TACTTT,3.77 ± 1.4,4.69 ± 0.54,6.8 ± 3.1
ATCCGA,4.57 ± 1.7,4.95 ± 0.73,7.19 ± 2.7
CTCATT,3.69 ± 1.4,5.23 ± 0.62,7.36 ± 3
GTCGAT,1.85 ± 0.87,2.87 ± 0.49,3.7 ± 1.3
TCCGGA,1.02 ± 0.16,1.33 ± 0.95,1.83 ± 1.3
AGCAAT,2.43 ± 0.54,2.33 ± 0.049,3.3 ± 1.1
AACGAA,2.84 ± 0.7,3.68 ± 0.69,5.36 ± 1.9
TGATGT,–,1.13 ± 1.1,1.37 ± 0.91
GACACG,–,1.39 ± 0.034,2.6 ± 0.37
CTGGCG,0.881 ± 0.58,–,0.461 ± 0.2

Sequence,relative kcat/Km [1],relative kcat/Km [2],relative kcat/Km [3]
CTCTCC,3.04 ± 0.91,4.91 ± 0.6,6.17 ± 2.2
TCCATT,4.11 ± 1.2,4.85 ± 1.2,7.33 ± 3.2
CACGAC,3.62 ± 0.058,5.56 ± 2.7,7.35 ± 3
CACCAG,2.64 ± 2.5,1.93 ± 0.07,3.58 ± 1.1
CTCCAT,4.25 ± 0.86,5.67 ± 1.3,8.48 ± 4
ACTTTA,1.56 ± 0.72,1.89 ± 0.44,2.18 ± 0.5
ATGACA,1.94 ± 1.6,1.85 ± 0.61,2.06 ± 0.28
ACAAAC,1.92 ± 1.6,1.88 ± 1.1,2.42 ± 0.36
TACAAC,3.75 ± 1.9,5.24 ± 0.76,7.11 ± 3
ATGCTG,–,–,0.658 ± 0.54
ACCGTA,2.19 ± 0.39,2.54 ± 0.21,4.07 ± 1.4
TCATAA,3.15 ± 1.2,4.17 ± 0.67,5.77 ± 2.2
CACCTG,–,–,0.873 ± 0.43
TCAGCC,2.48 ± 0.96,2.37 ± 0.56,3.15 ± 0.59
TTAAGA,1.95 ± 0.61,2.89 ± 0.47,3.88 ± 1.5
GTCAGT,–,–,2.53 ± 2.2
TCGGGC,–,–,1.18 ± 0.74
TGGACT,1.76 ± 0.67,0.899 ± 0.057,0.76 ± 0.046
AACGCG,1.32 ± 0.5,0.857 ± 0.52,1.47 ± 0.078
GACTAT,4.87 ± 2,5.68 ± 1.6,8.33 ± 3.5
ATTCAT,2.95 ± 1.6,3.71 ± 0.32,5.56 ± 2.2
ACGACA,1.74 ± 0.19,1.62 ± 0.86,1.9 ± 0.45
GTCCGG,–,–,1.17 ± 0.26
CGACGT,–,2.25 ± 1.1,2.36 ± 1.5
CGTTAC,3.84 ± 0.72,5.28 ± 1.9,7.82 ± 2.9
CTCTAA,4.48 ± 1.2,6.21 ± 1.1,8.82 ± 3.7

Sequence,relative kcat/Km [1],relative kcat/Km [2],relative kcat/Km [3]
CTCCAA,4.23 ± 2.1,4.62 ± 0.048,6.98 ± 2.8
AGTCGG,–,0.482 ± 0.36,1.03 ± 0.14
TTAATA,1.94 ± 0.59,2.09 ± 0.08,2.85 ± 1
TGCTAC,2.42 ± 1.5,2.16 ± 0.89,4.62 ± 2.6
GTCGAG,2.05 ± 1.5,2.123 ± 0.001,4.03 ± 1.6
AACGCA,2.99 ± 1.6,3.18 ± 0.58,4.32 ± 1.4
GGTAAG,1.39 ± 1.3,0.931 ± 0.053,2.32 ± 1.1
ACCCGC,3.03 ± 1.8,3.51 ± 0.3,4.87 ± 1.5
GGCACA,1.43 ± 0.55,1.26 ± 0.95,2.08 ± 0.64
GGTCAC,2.53 ± 0.97,2.2 ± 0.29,3.14 ± 0.83
TTTCTC,2.12 ± 0.99,2.29 ± 0.41,2.91 ± 0.93
CTTCCC,1.37 ± 0.18,1.5 ± 1.2,1.93 ± 0.53
CCTCTG,–,–,1.47 ± 0.38
GCCTTA,2.94 ± 1.2,3.35 ± 0.54,5.21 ± 1.5
AGTTCG,–,0.601 ± 0.24,1.95 ± 0.2
TTCGTC,3.53 ± 1.4,4.55 ± 1,6.81 ± 3.2
AGTCAA,2.58 ± 0.11,4 ± 1.2,6.05 ± 2.9
AAATTC,2.35 ± 1.4,1.98 ± 0.19,2.34 ± 0.6
ATCAAC,3.56 ± 1.5,4.05 ± 0.78,5.86 ± 1.6
TTCGCT,2.88 ± 1.4,3.06 ± 0.21,4.56 ± 1.4
GGCGGC,–,–,0.914 ± 0.47
TCTTAT,4.12 ± 1.9,5.44 ± 1.1,8.21 ± 3.5
TTCGCA,4.21 ± 0.84,6.08 ± 1.7,8.75 ± 3.8
CTCACA,3.32 ± 0.59,3.94 ± 0.75,5.85 ± 2.7
CATTAA,3.66 ± 2.4,4.11 ± 0.12,5.92 ± 2
GTCTGA,3.86 ± 1.8,4.82 ± 1.2,6.97 ± 2.6

Sequence,relative kcat/Km [1],relative kcat/Km [2],relative kcat/Km [3]
TCCAGG,–,–,2.14 ± 0.84
GTATAT,3.56 ± 1.5,4.99 ± 0.35,7.89 ± 3.5
CTCCTC,3 ± 1.3,3.49 ± 0.19,4.95 ± 1.7
AAGATT,1.89 ± 0.21,1.82 ± 0.21,2.06 ± 0.8
AAGATG,–,–,0.939 ± 0.44
AGAGGG,–,–,0.989 ± 0.85
GATTGG,–,–,0.409 ± 0.2
CACTAA,4.69 ± 2,6.03 ± 0.39,7.49 ± 2.5
CTCGAT,1.97 ± 0.027,2.48 ± 1.3,4.24 ± 2.1
CGCTAT,3.49 ± 0.87,4.44 ± 1.6,5.95 ± 2.4
AAGGGA,–,–,1.11 ± 0.65
GGATGG,–,–,0.8644 ± 0.0076
CCTTAT,3.19 ± 0.95,4.47 ± 0.36,6.48 ± 2.4
TGCTGC,1.63 ± 0.12,1.51 ± 1.2,2.71 ± 1
TGCCAT,2.8 ± 0.93,2.89 ± 0.61,4.45 ± 1.8
AACTGT,0.625 ± 0.14,0.97 ± 0.59,0.608 ± 0.51
ATCATC,3.27 ± 0.66,4.72 ± 0.78,6.25 ± 2.5
ATCTTA,2.6 ± 0.64,3.89 ± 0.59,5.74 ± 2.1
TGATTA,2.2 ± 0.59,2.91 ± 0.12,3.73 ± 1.7
TAGTAC,4.35 ± 1.3,5.28 ± 0.82,7.85 ± 3.4
CTTTAT,4.88 ± 2,5.78 ± 0.63,8.16 ± 3.3
AAGTAA,2.99 ± 1.7,3.36 ± 0.17,4.47 ± 1.6
CAGCAA,2.5 ± 1.1,2.58 ± 0.032,3.08 ± 1
TCCTTA,3.84 ± 1.5,4.61 ± 0.54,6.32 ± 2.4
ATCTTC,3.23 ± 1.1,4.36 ± 0.71,6.11 ± 2.2
TGCGAA,1.78 ± 0.26,1.82 ± 0.69,2.43 ± 0.68

Sequence,relative kcat/Km [1],relative kcat/Km [2],relative kcat/Km [3]
ATCTCA,3.67 ± 2,4.25 ± 0.21,6.06 ± 2.4
TTTTTT,3.31 ± 1.9,3.41 ± 0.27,4.9 ± 1.7
ATGTAC,3.03 ± 0.37,3.81 ± 0.94,5.39 ± 2.7
ATCGAC,3.59 ± 0.99,4.75 ± 0.93,6.92 ± 2
CTCTTC,3.63 ± 0.69,4.38 ± 0.62,6.47 ± 2.3
TTGAGA,2.45 ± 0.5,2.31 ± 0.38,3.09 ± 0.91
GCCTTC,3 ± 0.21,4.03 ± 2.2,5.81 ± 3.1
CTTTTT,2.99 ± 1.5,3.27 ± 0.75,4.46 ± 1.3
CGCAAT,1.86 ± 0.36,2.82 ± 1.1,4.14 ± 1.8
TTTCAT,4.15 ± 1.4,5.11 ± 0.89,7.53 ± 3.4
GGCTCC,2.56 ± 0.54,1.96 ± 0.23,2.25 ± 0.7
GACAAA,4.01 ± 1.6,4.49 ± 0.5,6.91 ± 2.5
CGTCCT,2.14 ± 0.34,2.06 ± 0.17,3 ± 1.2
ACGCTA,1.05 ± 0.29,0.572 ± 0.17,1.74 ± 0.51
TCCTCC,3.65 ± 1.8,4.58 ± 1.2,6.57 ± 2.7
TACTAA,5.23 ± 2.7,6.48 ± 0.54,8.92 ± 3.4
TTCGAG,–,1.96 ± 0.07,4.8 ± 1
AACTGA,2.11 ± 1.8,1.88 ± 0.34,3.9 ± 0.84
CGCGGG,0.135 ± 0.028,–,0.258 ± 0.092
GCAATG,–,–,1.35 ± 0.34
CCTACA,2.23 ± 1.1,1.82 ± 0.36,1.9 ± 0.68
TTCAGA,5.95 ± 2.5,6.69 ± 1.9,10.5 ± 4.5
AGTATT,2.4 ± 0.68,3.14 ± 0.3,4.91 ± 2.2
TAATAA,3.59 ± 2,4.41 ± 0.57,5.5 ± 2.2
